Measured values: PubChem BioAssay (NCI)
Values joined by “and” are separate entries in the source; they are usually repeats but may differ in a detail not shown here. Equal entries are not always repeated. About 83,000 compounds went through this panel and 20% of them were active in at least one assay; those are over-represented in the sample as a whole.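 Each cell line was grown in a 96-well plate and treated with one concentration of compound for 48 hours. Values below 10 were considered active.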 Active and inactive are the calls of the source.

Legend:
Experiment in all cases: NCI-60 one-dose screen, 48 h (100 = growth as untreated, 0 = no growth, -100 = all killed)
Settings in all cases: 10 µM unless noted
T-47D breast = tested on: T-47D breast
BT-549 breast = tested on: BT-549 breast
MDA-MB-435 melanoma = tested on: MDA-MB-435 melanoma
SW-620 colon = tested on: SW-620 colon
MCF7 breast = tested on: MCF7 breast
HCT-116 colon = tested on: HCT-116 colon
HCC-2998 colon = tested on: HCC-2998 colon
KM12 colon = tested on: KM12 colon

Row | Structure (SMILES) | growth (T-47D breast) | growth (BT-549 breast) | growth (MDA-MB-435 melanoma) | growth (SW-620 colon) | growth (MCF7 breast) | growth (HCT-116 colon) | growth (HCC-2998 colon) | growth (KM12 colon)
1 | COc1c(NC=O)c2c(c([N+](=O)[O-])c1OC)C(=O)OC2 | 109% (inactive) and 93.1% (inactive) | 94.4% (inactive) | 115% (inactive) and 101% (inactive) | 109% (inactive) and 103% (inactive) | 97.2% (inactive) and 89.6% (inactive) | 108% (inactive) and 106% (inactive) | 105% (inactive) and 89.9% (inactive) | 109% (inactive) and 102% (inactive)
2 | COCCOc1cc2ncnc(N3CCN(S(=O)(=O)c4ccccc4Cl)CC3)c2cc1OCCOC | 80.6% (inactive) | 89.5% (inactive) | 10.5% (inactive) | 79.9% (inactive) | 49.3% (inactive) | 89.7% (inactive) | 79.6% (inactive) | 69.7% (inactive)
3 | COc1ccc(-c2ccccc2)cc1-c1c(Nc2cc(Cl)cc(Cl)c2O)c(=O)c1=O | -8.93% (active) | 19.7% (inactive) | -4.35% (active) | 17.5% (inactive) | 5.24% (active) | 11.2% (inactive) | 13.8% (inactive) | 7.85% (active)
4 | O=C(CC1(O)C(=O)Nc2ccc(Br)cc21)c1ccc(Cl)cc1 (configuration not stated) | 84.4% (inactive) | 99.9% (inactive) | 109% (inactive) | 99% (inactive) | 98% (inactive) | 98% (inactive) | 104% (inactive) | 99.5% (inactive)
5 | C=C(CNCCc1ccc(O)cc1)[C@@H]1CC[C@]2(CO)CC[C@]3(C)[C@H](CC[C@@H]4[C@@]5(C)CCC(NCCc6ccc(O)cc6)C(C)(C)[C@@H]5CC[C@]43C)[C@@H]12 (some centres not stated) | -69.1% (active) | -79.7% (active) | -89.9% (active) | -74.1% (active) | -74.3% (active) | -92% (active) | -91.3% (active) | -77.4% (active)
6 | COc1ccc2c(c1)c(-c1nc(-c3c[nH]c4c(Cl)nccc34)cs1)cn2C | -4.46% (active) | 98.8% (inactive) | 98.3% (inactive) | 103% (inactive) | 8.44% (active) | 92.7% (inactive) | 74.6% (inactive) | 30.8% (inactive)
7 | CC[C@H](C)[C@H](NC(=O)[C@@H](N)CCC(N)=O)C(=O)N[C@@H](Cc1ccc(O)cc1)C(=O)N[C@@H](CCCCN)C(=O)N[C@@H](CCCCN)C(=O)N[C@@H](Cc1ccc(O)cc1)C(=O)N[C@@H](CCCNC(=N)N)C(=O)N[C@H](C(=O)N[C@@H](Cc1c[nH]c2ccccc12)C(=O)N[C@@H](Cc1ccc(O)cc1)C(=O)N[C@@H](CCCNC(=N)N)C(=O)N[C@@H](CCCCN)C(=O)N[C@@H](C)C(=O)N[C@@H](Cc1c[nH]c2ccccc12)C(=O)N[C@@H](CCCCN)C(=O)N[C@H](C(=O)N[C@@H](CC(C)C)C(=O)NCC(=O)N[C@@H](CCCCN)C(=O)N[C@H](C(N)=O)C(C)C)C(C)C)[C@@H](C)O | -47% (active) | 16.3% (inactive) | 17.9% (inactive) | 47.2% (inactive) | -68.3% (active) | 28.7% (inactive) | 87.5% (inactive) | -33% (active)
8 | Cc1ccc(/C=C2\COc3ccc(O)c(O)c3C2=O)cc1 | -7.19% (active) | -13.1% (active) | -24.4% (active) | -32.4% (active) | 15.1% (inactive) | -22.9% (active) | 9.54% (active) | -19.9% (active)
9 | COc1cc2ncnc(Nc3ccc(F)c(Cl)c3)c2cc1OCC(=O)N1CCCCC1 | 43.6% (inactive) | 94.4% (inactive) | 95.3% (inactive) | 104% (inactive) | 82.6% (inactive) | 79.6% (inactive) | 92.7% (inactive) | 95.4% (inactive)
10 | Cc1cc(N2CCCCC2)nc(NCc2cc(Nc3ccnc4cc(Cl)ccc34)ccc2F)n1 | -60.6% (active) | 15.5% (inactive) | -86.7% (active) | -19.2% (active) | -37.5% (active) | -62.8% (active) | -16% (active) | 7.38% (active)
11 | COc1cccc(NC(=O)c2sc3nc(C)c(C(O)c4ccccc4)cc3c2N)c1 (configuration not stated) | 35.3% (inactive) | 55.6% (inactive) | 5.31% (active) | 26.5% (inactive) | 17.9% (inactive) | 8.89% (active) | 9.98% (active) | 18% (inactive)
12 | Cc1nc(Nc2ncc(C(=O)Nc3c(C)cccc3Cl)s2)cc(N2CCN(CCO)CC2)n1 | 40.8% (inactive) and -2.8% (active) | 55.3% (inactive) and 32.2% (inactive) | 62.6% (inactive) and 27.1% (inactive) | 103% (inactive) and 52.6% (inactive) | 66.1% (inactive) and 54.4% (inactive) | 40.7% (inactive) and 2.99% (active) | 110% (inactive) and 81% (inactive) | 81.3% (inactive) and 28.1% (inactive)
13 | COc1ccc(Oc2nc(Nc3ccc(N4CCOCC4)cc3)ncc2NC(=O)c2cccc(C(F)(F)F)c2)cc1 | 76.5% (inactive) | 96.9% (inactive) | 98.2% (inactive) | 87.1% (inactive) | 79.3% (inactive) | 70.2% (inactive) | 75.9% (inactive) | 59.3% (inactive)
14 | N=c1ccccn1CCO | 103% (inactive) | 113% (inactive) | 113% (inactive) | 114% (inactive) | 102% (inactive) | 100% (inactive) | 94.6% (inactive) | 112% (inactive)
